esBAF inh: blocks esBAF chromatin remodeling in mouse ES cells. reporter increase, % at 12.5 µM. hit rate 2% among 350,000. Bmi1-luciferase knock-in reporter, 24 h; 100% = twice the neutral-well signal. AID 602393; in the data active means activation above about 40%;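 further: a rise in the Bmi1 reporter signal indicates esBAF inhibition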
CDK5 p35 inh: CDK5/p35 (human) kinase inhibition. Q00535+Q15078. Recombinant CDK5/p35, ADP-Glo luminescence, 60 min. inhibition, % at 10 µM. hit rate 0.01% among 330,000. AID 488839;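 active means highest replicate inhibition of at least 50% and at least 75% of replicates reaching 50%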
DYRK1A inh: inhibitors of rat Dyrk1A kinase; hit rate 0.43% among 310,000; ADP-Glo luminescence, NFATc1 peptide; inhibition, % at 12.5 µM; AID 504441; in the data active means inhibition above about 50%
Rtt109 HAT inh: inhibitors of Candida albicans Rtt109/Vps75 histone acetyltransferase | Q5AAJ8 | purified Rtt109/Vps75, ThioGlo CoA-SH fluorescence, 4 h | inhibition, % at 34.9 µM | hit rate 0.16% among 330,000 | AID 540336;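 active means inhibition of at least 50% in every replicate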
Target sequence (Q5AAJ8 whole entry, looked up): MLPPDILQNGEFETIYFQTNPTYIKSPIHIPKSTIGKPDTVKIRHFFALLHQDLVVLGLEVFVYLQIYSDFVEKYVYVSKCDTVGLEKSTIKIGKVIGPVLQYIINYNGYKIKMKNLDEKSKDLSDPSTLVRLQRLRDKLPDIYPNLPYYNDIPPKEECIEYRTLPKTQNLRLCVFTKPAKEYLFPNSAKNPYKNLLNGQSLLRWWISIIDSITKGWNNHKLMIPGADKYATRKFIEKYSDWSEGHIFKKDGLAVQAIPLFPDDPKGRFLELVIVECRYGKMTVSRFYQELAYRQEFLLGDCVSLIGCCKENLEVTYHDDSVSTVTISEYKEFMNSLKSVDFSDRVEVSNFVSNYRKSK
SMARCA2 act: SMARCA2 function activation, primary screen | MG213 cells, MMTV-luciferase reporter, dexamethasone, overnight | activation, % at 9.1 µM | hit rate 1% among 370,000 | AID 652017; in the data active means activation above about 7.8%
dFosB act: mouse delta FosB homodimer activation; purified delta FosB, TAMRA-CDK5 oligo fluorescence polarization; percent of positive-control signal above neutral wells; activation, % at 25 µM; hit rate 0.99% among 340,000;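 active means mean activation above about 17%, with every replicate also reaching it, limit read from the data, passing the limit was not always enough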
Numbers stand for hits; – = inactive; · = not tested or not shown. Only some compounds are listed: those with a hit (about 3.2% of all), similar ones and a draw of the others.

SMILES | esBAF inh | CDK5 p35 inh | DYRK1A inh | Rtt109 HAT inh | SMARCA2 act | dFosB act
Clc1ccc(OCCN2CCCCC2)cc1Cl | – | · | – | – | – | –
CSc1nc(N)nc2c1ncn2CC(=O)N1CCN(Cc2c(C)cc(C)cc2C)CC1 | – | – | – | – | – | –
CC12CCC(c3c(CO)nn(-c4ccccc4)c31)C2(C)C (centres undefined) | – | – | – | · | – | –
C[C@H]1CN([C@@H](C)CO)S(=O)(=O)c2ccc(-c3cccnc3)cc2O[C@H]1CN(C)Cc1cncnc1 | – | · | · | · | · | ·
CC(Sc1nc2ccccc2c(=O)n1C)C(=O)Nc1ccc2c(c1)OCCO2 (centres undefined) | – | – | – | – | – | –
Cc1cc(/C=C2/C(=O)N(C)C(=S)N2C)ccc1N1CCCC1 | 78 | – | – | – | – | –
CO[C@@H]1CN(C)C(=O)c2cc(NC(=O)c3ccccc3)ccc2OC[C@H](C)N(C(=O)CN(C)C)C[C@@H]1C | – | · | · | · | · | ·
O=C(C[C@H]1CC[C@H]2[C@@H](COC[C@@H](O)CN2Cc2ccccc2)O1)NCc1ccccc1Cl | – | · | · | · | · | ·
COC(=O)/C=C/c1ccc(-n2cncn2)cc1 | – | – | – | · | 7.8 | –
NC(=O)c1oc2ccccc2c1NC(=O)c1nc2ccccc2s1 | 63 | – | · | – | – | –
CC(=O)c1ccc(-c2cccc3nccn23)cc1 | – | · | · | · | – | ·
COc1ccc(NC(=O)Cc2ccccc2F)cc1S(=O)(=O)N1CCCCC1 | 45 | – | – | – | – | –
O=C(Nc1ccccc1)C(=O)Nc1ccccn1 | – | – | – | · | 8.0 | –
CC1(C)CC(=O)c2c(nc3ccccc3c2N)C1 | – | – | – | – | – | –
C[C@H]1CN([C@@H](C)CO)C(=O)c2cccc(NS(=O)(=O)c3ccc(Cl)cc3)c2O[C@H]1CN(C)Cc1ccc(-c2ccccc2)cc1 | – | · | · | · | · | ·
CCC(C)NC(=O)c1cc2cc3ccc(OC)cc3nc2o1 (centres undefined) | 55 | – | – | – | – | –
CCS(=O)(=O)c1ccc2oc(Nc3ccccc3C)nc2c1 | 55 | – | – | – | – | –
CCCNC(=O)c1oc2ccc3c(c2c1C)C(=O)CC(C)(C)O3 | – | – | – | – | – | –
CCc1ccc(CNC(=O)c2ccc(NC(=O)C3=CSCCO3)cc2)cc1 | – | – | – | – | – | 23.2
CNC(=O)COC(=O)c1cc(NC(=O)c2ccco2)c(OC)c(OC)c1 | – | – | – | – | – | –
Nc1c(N=Nc2ccccc2F)c(=O)[nH]n1-c1ccccc1 | 69 | – | – | – | – | –
Cc1cc(OCC(=O)NC(C)(C)C)ccc1Cl | 62 | – | – | – | – | –
COc1ccc(-c2cnc3c(c2)C(=O)N([C@@H](C)CO)C[C@H](C)[C@H](CN(C)C(=O)C2CC2)O3)cc1 | – | · | · | · | · | ·
C[C@@H]1CN([C@@H](C)CO)C(=O)c2cc(C#Cc3ccccc3)cnc2O[C@@H]1CN(C)C(=O)CCN1CCCCC1 | – | · | · | · | · | ·
Cc1noc(C)c1NC(=O)Nc1ccc2c(c1)C(=O)N([C@@H](C)CO)C[C@H](C)[C@H](CN(C)C(=O)NC(C)C)O2 | – | · | · | · | · | ·
SMILES | esBAF inh | CDK5 p35 inh | DYRK1A inh | Rtt109 HAT inh | SMARCA2 act | dFosB act
COc1ccc(OCc2cc(C(=O)N3CCCCCCC3)no2)c(Cl)c1 | · | – | – | – | – | –
CN1CCN(C(=O)C[C@@H]2C[C@H]3c4cc(NC(=O)Nc5ccccc5)ccc4O[C@H]3[C@@H](CO)O2)CC1 | – | · | · | · | · | ·
CCOC(=O)c1ccc2nc(NC(C)=O)sc2c1 | 47 | – | – | – | – | –
C=C1C2(C(=O)Nc3ccc(SC(F)F)cc3)CCC(C2)C1(C)C (centres undefined) | – | – | · | – | – | –
O=C(Nc1cccc2cccnc12)c1ccc(Cl)cc1 | 45 | – | – | – | – | –
COc1ccc(N(C)S(=O)(=O)c2cccc(C(=O)Nc3nnc(C4CC4)s3)c2)cc1 | – | – | · | – | – | –
Cn1c2ccccc2c2ncn(CCC3=CCCCC3)c(=O)c21 | 74 | – | – | – | – | –
Cc1cccc(C)c1NC(=O)CN(C)C(=O)c1ccc(COc2ccccc2)cc1 | 43 | – | – | – | – | –
O=c1oc(CCCO)cc2ccc(/C=C/c3cccc([N+](=O)[O-])c3)cc12 | 49.2 | – | – | – | – | –
COc1cccc(Nc2nn3c(=O)c4ccccc4nc3s2)c1 | 69 | – | – | – | · | –
CC(=O)N(C)C[C@H]1Oc2ncc(-c3ccccc3F)cc2C(=O)N([C@@H](C)CO)C[C@@H]1C | – | · | · | · | · | ·
c1cc2c(cc1CNc1ccc(N3CCOCC3)cc1)OCO2 | 69 | – | – | – | – | –

High-throughput results deposited in PubChem by several laboratories.
